This is part of a sample that, as a whole, favours compounds with a hit. Of some 79,000 tested, about 15% had one in any assay. A number with no mark means an inactive call. Calls of active or inactive are those of the source. Rule as the data show it: active = growth inhibition above about 70%; inactive = the rest.

The nature of experiment [1]: NCI Yeast Anticancer Drug Screen. Data for the rad50 strain (AID 155).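 Also: 0% = growth of vehicle-only cultures of the same strain.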 The conditions noted are these: S. cerevisiae rad50 strain growth inhibition, hits give high values. In a few lines:
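Relative growth inhibition (compound vs vehicle) was measured in yeast with a defined repair-gene alteration.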

Experiment [2] can be described thus: NCI Yeast Anticancer Drug Screen. Data for the mec2-1 strain (AID 157). As to conditions: S. cerevisiae mec2-1 strain, hits give high values. In a few lines: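 mec2-1 yeast strain, carrying an alteration in DNA damage repair or cell cycle control, was exposed to compounds; growth inhibition was measured relative to vehicle-treated controls.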
Experiment [3] in a line: NCI Yeast Anticancer Drug Screen. Data for the sgs1 mgt1 strain (AID 161).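 Also: 0% = growth of cultures given vehicle only.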 The conditions noted are these: S. cerevisiae sgs1 mgt1 strain, hits give high values. In outline:
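Percent growth inhibition was derived by comparing compound-exposed mutant yeast with vehicle-exposed cultures. The strain carries alterations in DNA damage repair.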

Experiment [4] is described as follows: NCI Yeast Anticancer Drug Screen. Data for the cln2 rad14 strain (AID 165).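 Also: 0% = growth equal to vehicle treated cultures.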 The conditions noted are these: S. cerevisiae cln2 rad14 strain, hits give high values. In a few lines: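 Yeast carrying cln2 and rad14 alterations (cell cycle control and DNA damage repair) were exposed to compounds. Growth inhibition was measured against vehicle-treated controls.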

Experiment [5] in a line: NCI Yeast Anticancer Drug Screen. Data for the bub3 strain (AID 167). As to conditions: S. cerevisiae bub3 mutant strain, hits give high values. In outline: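 Screening used yeast with an engineered genetic alteration affecting cell cycle control. Compound-exposed cultures were compared with vehicle cultures, and reduced growth was taken as inhibition.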
The nature of experiment [6]: NCI Yeast Anticancer Drug Screen. Data for the mlh1 rad18 strain (AID 175). The conditions noted are these: S. cerevisiae mlh1 rad18 strain growth inhibition, hits give high values. In outline: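 Growth inhibition of the yeast strain was measured after compound exposure and expressed relative to vehicle-treated controls. The strain carries defined defects in DNA damage repair.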

The mark [7] stands for this setting: at 5.0 µM (retest, dose inferred, filed as 0.5).
Setting [8] is: at 50.0 µM (retest, dose inferred, filed as 5.0).

In the case of `C1CCC(CCNCCC2CCCCC2)CC1`, the growth inhibition in experiment [1] (setting [7]) was -1%; in experiment [1] (setting [8]), 99% (active); in experiment [1] (at 50.0 µM) it was 99% (active); in experiment [2] (setting [7]), -15%; in experiment [2] (setting [8]), 99% (active); in experiment [2] (at 50.0 µM), 97.5% (active). The growth inhibition was 25% in experiment [3] (setting [7]); 99% (active) in experiment [3] (setting [8]); 99% (active) in experiment [3] (at 50.0 µM); -15% in experiment [4] (setting [7]); 99% (active) in experiment [4] (setting [8]); 98.7% (active) in experiment [4] (at 50.0 µM). In addition, the growth inhibition in experiment [5] (setting [7]) was -8%; in experiment [5] (setting [8]) it was 99% (active); in experiment [5] (at 50.0 µM), 98.5% (active); in experiment [6] (setting [7]), 8%; in experiment [6] (setting [8]) it was 99% (active); in experiment [6] (at 50.0 µM) it was 98.7% (active).

Regarding `CC1(C)c2ccccc2-c2nc3ccccc3cc2C1Br` (stereo not given), the growth inhibition in experiment [1] (setting [7]) is -1%; in experiment [1] (setting [8]), 29%; in experiment [1] (at 50.0 µM) it was 37.6%; in experiment [2] (setting [7]), -4%; in experiment [2] (setting [8]) it was 26%; in experiment [2] (at 50.0 µM), 46.7%. The growth inhibition was -4% in experiment [3] (setting [7]); 23% in experiment [3] (setting [8]); 73.7% (active) in experiment [3] (at 50.0 µM); -22% in experiment [4] (setting [7]); 4% in experiment [4] (setting [8]); 44.3% in experiment [4] (at 50.0 µM). The growth inhibition is 2% in experiment [5] (setting [7]); 59% in experiment [5] (setting [8]); 95% (active) in experiment [5] (at 50.0 µM); -1% in experiment [6] (setting [7]); 27% in experiment [6] (setting [8]); 70.5% (active) in experiment [6] (at 50.0 µM).

As for `O=C1C=CC(=O)N1C12CC3CC(CC(C3)C1)C2`, the growth inhibition was 41% in experiment [1] (setting [7]); 99% (active) in experiment [1] (setting [8]); 90.8% (active) in experiment [1] (at 50.0 µM); 62% in experiment [2] (setting [7]); 99% (active) in experiment [2] (setting [8]); 93.4% (active) in experiment [2] (at 50.0 µM). Further, the growth inhibition in experiment [3] (setting [7]) was 73% (active); in experiment [3] (setting [8]), 99% (active); in experiment [3] (at 50.0 µM), 90.9% (active); in experiment [4] (setting [7]) it was 13%; in experiment [4] (setting [8]), 99% (active); in experiment [4] (at 50.0 µM), 91.5% (active). Further, the growth inhibition in experiment [5] (setting [7]) is 72% (active); in experiment [5] (setting [8]) it was 99% (active); in experiment [5] (at 50.0 µM) it was 91.8% (active); in experiment [6] (setting [7]), 76% (active); in experiment [6] (setting [8]), 99% (active); in experiment [6] (at 50.0 µM), 90.7% (active).

On to `CCCCCCc1ccc(O)cc1O`, for which the growth inhibition in experiment [1] (setting [7]) is 5%; in experiment [1] (setting [8]), 98% (active); in experiment [1] (at 50.0 µM), 99.5% (active); in experiment [2] (setting [7]) it was -3%; in experiment [2] (setting [8]) it was 100% (active); in experiment [2] (at 50.0 µM) it was 99.8% (active). For the same compound, the growth inhibition was -1% in experiment [3] (setting [7]); 100% (active) in experiment [3] (setting [8]); 99.5% (active) in experiment [3] (at 50.0 µM); -4% in experiment [4] (setting [7]); 99% (active) in experiment [4] (setting [8]); 99.5% (active) in experiment [4] (at 50.0 µM). The growth inhibition in experiment [5] (setting [7]) is -1%; in experiment [5] (setting [8]), 99% (active); in experiment [5] (at 50.0 µM), 99.5% (active); in experiment [6] (setting [7]) it was -1%; in experiment [6] (setting [8]) it was 99% (active); in experiment [6] (at 50.0 µM) it was 36%.

Regarding `O=C(/C=C\c1cccc2ccccc12)c1ccccn1`, the growth inhibition in experiment [1] (setting [7]) was 7%; in experiment [1] (setting [8]), 97% (active); in experiment [1] (at 50.0 µM) it was 98.2% (active); in experiment [2] (setting [7]), 4%; in experiment [2] (setting [8]), 97% (active); in experiment [2] (at 50.0 µM) it was 93.5% (active). The growth inhibition in experiment [3] (setting [7]) was 12%; in experiment [3] (setting [8]), 99% (active); in experiment [3] (at 50.0 µM) it was 98.8% (active); in experiment [4] (setting [7]), 0%; in experiment [4] (setting [8]), 97% (active); in experiment [4] (at 50.0 µM), 87.2% (active). For the same compound, the growth inhibition is 20% in experiment [5] (setting [7]); 99% (active) in experiment [5] (setting [8]); 97% (active) in experiment [5] (at 50.0 µM); 9% in experiment [6] (setting [7]); 99% (active) in experiment [6] (setting [8]); 99% (active) in experiment [6] (at 50.0 µM).

Turning to `CCCCCOC(=O)c1ccc(O)cc1`, the growth inhibition is -3% in experiment [1] (setting [7]); 98% (active) in experiment [1] (setting [8]); -3.65% in experiment [1] (at 50.0 µM); 7% in experiment [2] (setting [7]); 100% (active) in experiment [2] (setting [8]); 36% in experiment [2] (at 50.0 µM). In addition, the growth inhibition is 2% in experiment [3] (setting [7]); 99% (active) in experiment [3] (setting [8]); 51.2% in experiment [3] (at 50.0 µM); -9% in experiment [4] (setting [7]); 97% (active) in experiment [4] (setting [8]); 13.1% in experiment [4] (at 50.0 µM). For the same compound, the growth inhibition in experiment [5] (setting [7]) is 32%; in experiment [5] (setting [8]), 99% (active); in experiment [5] (at 50.0 µM), 88.9% (active); in experiment [6] (setting [7]), 3%; in experiment [6] (setting [8]) it was 99% (active); in experiment [6] (at 50.0 µM) it was 15.4%.

For the compound `Cc1cccc(Cc2ccc(Cl)cc2)c1O`, the growth inhibition was 4% in experiment [1] (setting [7]); 99% (active) in experiment [1] (setting [8]); 99.3% (active) in experiment [1] (at 50.0 µM); -1% in experiment [2] (setting [7]); 100% (active) in experiment [2] (setting [8]); 99.5% (active) in experiment [2] (at 50.0 µM). In addition, the growth inhibition in experiment [3] (setting [7]) is 5%; in experiment [3] (setting [8]), 99% (active); in experiment [3] (at 50.0 µM), 99.5% (active); in experiment [4] (setting [7]) it was -10%; in experiment [4] (setting [8]), 99% (active); in experiment [4] (at 50.0 µM), 99.3% (active). Moreover, the growth inhibition was -6% in experiment [5] (setting [7]); 99% (active) in experiment [5] (setting [8]); 99.2% (active) in experiment [5] (at 50.0 µM); -2% in experiment [6] (setting [7]); 99% (active) in experiment [6] (setting [8]); 99% (active) in experiment [6] (at 50.0 µM).

`O=C1OC(=O)c2ccc([N+](=O)[O-])c3cccc1c23`: the growth inhibition in experiment [1] (setting [7]) is 0%; in experiment [1] (setting [8]), 7%; in experiment [1] (at 50.0 µM), 70.4% (active); in experiment [2] (setting [7]), 2%; in experiment [2] (setting [8]) it was 9%; in experiment [2] (at 50.0 µM) it was 51.6%. Further, the growth inhibition in experiment [3] (setting [7]) was 2%; in experiment [3] (setting [8]), 2%; in experiment [3] (at 50.0 µM), 76.4% (active); in experiment [4] (setting [7]) it was 3%; in experiment [4] (setting [8]) it was 14%; in experiment [4] (at 50.0 µM), 26.4%. For the same compound, the growth inhibition in experiment [5] (setting [7]) was 0%; in experiment [5] (setting [8]), 16%; in experiment [5] (at 50.0 µM), 74.2% (active); in experiment [6] (setting [7]), 0%; in experiment [6] (setting [8]), 13%; in experiment [6] (at 50.0 µM) it was 82.8% (active).

On to `Clc1ccc(SSc2ccc(Cl)cn2)nc1`, for which the growth inhibition in experiment [1] (setting [7]) was 5%; in experiment [1] (setting [8]), 69%; in experiment [1] (at 50.0 µM), 78.2% (active); in experiment [2] (setting [7]), 6%; in experiment [2] (setting [8]) it was 96% (active); in experiment [2] (at 50.0 µM) it was 96.3% (active). The growth inhibition was 17% in experiment [3] (setting [7]); 96% (active) in experiment [3] (setting [8]); 57.9% in experiment [3] (at 50.0 µM); -4% in experiment [4] (setting [7]); 51% in experiment [4] (setting [8]); 20.6% in experiment [4] (at 50.0 µM). Moreover, the growth inhibition in experiment [5] (setting [7]) was -3%; in experiment [5] (setting [8]), 97% (active); in experiment [5] (at 50.0 µM) it was 82.8% (active); in experiment [6] (setting [7]), 11%; in experiment [6] (setting [8]), 92% (active); in experiment [6] (at 50.0 µM) it was 81.1% (active).

For the compound `CC(C)(O)[C@H](CCO)O[Si](c1ccccc1)(c1ccccc1)C(C)(C)C`, the growth inhibition in experiment [1] (setting [7]) was 26%; in experiment [1] (setting [8]), 97% (active); in experiment [1] (at 50.0 µM), 98.3% (active); in experiment [2] (setting [7]), 18%; in experiment [2] (setting [8]), 98% (active); in experiment [2] (at 50.0 µM), 92% (active). Moreover, the growth inhibition was 13% in experiment [3] (setting [7]); 97% (active) in experiment [3] (setting [8]); 98.2% (active) in experiment [3] (at 50.0 µM); 17% in experiment [4] (setting [7]); 97% (active) in experiment [4] (setting [8]); 97.5% (active) in experiment [4] (at 50.0 µM). For the same compound, the growth inhibition was 4% in experiment [5] (setting [7]); 98% (active) in experiment [5] (setting [8]); 98.5% (active) in experiment [5] (at 50.0 µM); 23% in experiment [6] (setting [7]); 97% (active) in experiment [6] (setting [8]); 98.6% (active) in experiment [6] (at 50.0 µM).

Source of the values: PubChem BioAssay (NCI).
